Calls of active or inactive are those of the source. The call rests on the fitted dose curve; in most records, active means well fitted curve in the direction sought with a large enough effect; inactive means no such curve, though single readings can be large or run the other way.
Target: D(2) dopamine receptor (Homo sapiens) (UniProt P14416)
Assay: HTS Assay for Allosteric Antagonists of the Human D2 Dopamine Receptor: Hit Validation in primary assay
From the text: Dopamine receptors (DARs) are involved in the etiology and/or therapy of a number of neuropsychiatric and endocrine disorders. For instance, all receptor-based antiparkinsonian drugs work via stimulating the D2 DAR subtype whereas all FDA-approved antipsychotic agents are antagonists of this receptor. […] There are three different types of allosteric modulators that we are seeking, two of which will stimulate or augment receptor signaling, allosteric agonists and potentiators, while the third, allosteric antagonists, will attenuate receptor signaling. The present primary screening assay measures compound antagonism after an EC80 addition of dopamine by tracking calcium flux in a […], inducible Hek293 Trex D2 cell line. NIH Chemical Genomics Center [NCGC] NIH Molecular Libraries Probe Centers Network [MLPCN] MLPCN Grant: NS064831 Assay Submitter (PI): David Sibley
Freshly passaged cells are plated in 1536 well black, clear bottom plates at a density of 4000 cells/well in 3 ul of complete media containing 1x tetracycline inducer. After an overnight incubation at 30 C in 5% CO2, cells are loaded with 2 ul of the no wash Calcium Assay Kit (ABD Bioquest) and incubated at room temperature for 30 to 90 minutes before it's read.

Sequence of D(2) dopamine receptor (Homo sapiens) (P14416 whole entry, looked up): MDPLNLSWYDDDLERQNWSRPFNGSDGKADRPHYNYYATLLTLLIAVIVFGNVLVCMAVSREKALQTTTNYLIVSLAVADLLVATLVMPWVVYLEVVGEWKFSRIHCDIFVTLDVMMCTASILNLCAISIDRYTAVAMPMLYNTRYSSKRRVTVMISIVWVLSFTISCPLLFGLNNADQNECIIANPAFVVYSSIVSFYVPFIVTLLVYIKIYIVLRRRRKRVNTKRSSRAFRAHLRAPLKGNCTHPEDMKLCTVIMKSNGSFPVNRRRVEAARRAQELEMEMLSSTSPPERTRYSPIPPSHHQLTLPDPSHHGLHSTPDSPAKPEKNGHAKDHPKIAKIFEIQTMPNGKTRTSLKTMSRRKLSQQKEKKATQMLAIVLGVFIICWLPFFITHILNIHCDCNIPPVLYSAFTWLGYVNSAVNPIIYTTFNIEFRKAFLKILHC

Structure (SMILES) | outcome
CN1C2CC(OC(=O)C(CO)c3ccccc3)CC1C(O)C2 (stereo not given) | inactive
CCN1C[C@@]2(C)CC[C@@H](OC)[C@@]34C2C(O)[C@@]2(OCO[C@]25CC(OC)C2C[C@@]3(O)C5C2O)C14 (stereo not given in full) | inactive
NNCc1ccccc1 | inactive
CC(N)C(O)c1ccc(O)c(O)c1 (stereo not given) | inactive
CC1C(=O)OC2O[C@]3(C)CC[C@H]4C(C)CCC1[C@]24OO3 (stereo not given in full) | inactive
